Mcl1-Noxa inh = disrupts binding of human Mcl-1 to Noxa peptide. TR-FRET Mcl-1/Noxa peptide binding, 2 h. hit rate 1.5% among 220,000. AID 1022. inhibition, % at 21.7 µM;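 active = compounds that cut the protein-peptide binding signal by more than 50% relative to plate controls in a single-dose test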;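 note: His-tagged Mcl-1 with rhodamine Noxa BH3 peptide and terbium anti-His antibody; 0% = Mcl-1 plus Noxa peptide wells and 100% = peptide-only wells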
14-3-3 Bad PPI = disrupts binding of bovine 14-3-3 zeta to phospho-Bad peptide | P63103 | TR-FRET 14-3-3zeta/Dy647-pBad peptide displacement, 1 h | inhibition, % at 21.7 µM | hit rate 0.71% among 220,000;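 active = inhibition above about 70%, limit read from the data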;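 note: 0% = full 14-3-3 plus peptide FRET controls and 100% = background without 14-3-3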
MCL1-BIM inh = disrupts human MCL1 binding to BIM-BH3 peptide; Q07820; AID 2057; hit rate 0.68% among 320,000; GST-MCL1 / FITC-Bim-BH3 fluorescence polarization; inhibition, % at 10.9 µM;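 active = inhibition above the mean inhibition of all tested compounds plus 3 SD, set per campaign, cut at about 40% in these data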;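 note: 0% = DMSO wells and 100% = unlabeled Bim-BH3 peptide control; higher means more loss of mP so more displacement of Bim peptide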
Mcl1-Bid inh = disrupts binding of human Mcl-1 to Bid peptide; Q07820; TR-FRET Mcl-1/Bid-Dy647 peptide binding, 1536-well; inhibition, % at 21.7 µM; hit rate 0.97% among 220,000;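 active = compounds that cut the binding signal by more than half at the single screening dose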;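 note: His-tagged Mcl-1 with europium anti-His antibody binding Bid BH3 peptide; 0% = Mcl-1 plus peptide wells and 100% = peptide-only wells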
eIF4E 4G PPI = eIF4E/eIF4G interaction inhibition in translation initiation | P63073+Q04637 | TR-FRET eIF4E-eIF4GI(517-606) binding, 2 h | inhibition, % at 21.7 µM | hit rate 0.37% among 220,000 | AID 782;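 active = inhibition above about 30%, limit read from the data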;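 note: 0% = full FRET control wells and 100% = background wells lacking eIF4GI fragment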
Bim-Mcl-1 = human Bim-Mcl-1 interaction inhibition; Bead-based flow cytometry, Bim peptide-Mcl-1 binding; inhibition, % at 10 µM; hit rate 0.1% among 190,000; AID 1009; in the data active = inhibition above about 40%;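 note: 0% = no compound tracer wells and 100% = peptide blocker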
The depositor's hits bear a star; [ ] = another dose, or the depositor's remark. In the library only some 2.6% were active in any assay of this set; here they are far more common.

Results for O=C(/C=C/c1ccco1)NC(=S)Nc1cccc(-c2nc3ccccc3o2)c1 ?
14-3-3 Bad PPI: 33; MCL1-BIM inh: -2; Mcl1-Bid inh: 65*; eIF4E 4G PPI: -21; Bim-Mcl-1: 0

What do the screens show for `Fc1ccc2c(c1)/C(=N/Nc1ccccn1)CCS2`?
Mcl1-Noxa inh: 7; 14-3-3 Bad PPI: -1; MCL1-BIM inh: -3; Mcl1-Bid inh: -1; eIF4E 4G PPI: 5; Bim-Mcl-1: -5

Results for CN(C)c1ccc(N=C/C=C2\N(C)c3ccccc3C2(C)C)cc1 ?
Mcl1-Noxa inh: 71*; 14-3-3 Bad PPI: -5; MCL1-BIM inh: -2; Mcl1-Bid inh: -147; eIF4E 4G PPI: 10; Bim-Mcl-1: 1

How did CS(=O)(=O)c1ccc2nc(N)sc2c1 do in these assays?
Mcl1-Noxa inh: 4; 14-3-3 Bad PPI: 9; MCL1-BIM inh: 4; Mcl1-Bid inh: -8; eIF4E 4G PPI: 3; Bim-Mcl-1: -3

What do the screens show for `CC(Sc1nnc(CC(=O)Nc2ccccc2F)n1C)C(=O)Nc1nccs1` (configuration not stated)?
MCL1-BIM inh: 2

How did COc1ccc(Br)cc1CN1CCCC(C(=O)N2CCCCCC2)C1 (configuration not stated) do in these assays?
Mcl1-Noxa inh: 32; 14-3-3 Bad PPI: 21; MCL1-BIM inh: 1; Mcl1-Bid inh: 42; eIF4E 4G PPI: 0; Bim-Mcl-1: -9

How did C=CCOC(=O)C(=O)/C=C/c1coc2ccccc2c1=O do in these assays?
Mcl1-Noxa inh: 5; 14-3-3 Bad PPI: 15; MCL1-BIM inh: 46*; Mcl1-Bid inh: -6; eIF4E 4G PPI: 3; Bim-Mcl-1: -1

What do the screens show for `Cc1ccc(S(=O)(=O)CCC(=O)NCc2ccccc2Cl)cc1`?
Mcl1-Noxa inh: 0; 14-3-3 Bad PPI: -21; MCL1-BIM inh: -4; Mcl1-Bid inh: -21; eIF4E 4G PPI: 60*; Bim-Mcl-1: 10

How did O=C1CN(S(=O)(=O)c2ccc([N+](=O)[O-])cc2)CC(=O)N1 do in these assays?
MCL1-BIM inh: 3

How did COc1ccccc1CCNC(=O)CNC(=O)Cc1cccc2ccccc12 do in these assays?
MCL1-BIM inh: -2

What do the screens show for `CCn1c2ccccc2c2cc(NC(=O)CSc3nnc(-c4ccc(OC)c(OC)c4)n3N)ccc21`?
Mcl1-Noxa inh: 7; 14-3-3 Bad PPI: 5; MCL1-BIM inh: -10; Mcl1-Bid inh: -20; eIF4E 4G PPI: -2; Bim-Mcl-1: -2

How did CCOc1cccc2cc(-c3nnc(NCc4ccc5c(c4)OCO5)s3)c(=O)oc12 do in these assays?
Mcl1-Noxa inh: 44; 14-3-3 Bad PPI: 83*[fluorescence artefact?]; MCL1-BIM inh: 4; Mcl1-Bid inh: -7; eIF4E 4G PPI: -7; Bim-Mcl-1: -2

Results for CN(C)CCOc1ccccc1-c1ccccc1 ?
Mcl1-Noxa inh: 26; 14-3-3 Bad PPI: 72*; MCL1-BIM inh: -3; Mcl1-Bid inh: 27; eIF4E 4G PPI: -12; Bim-Mcl-1: -1

What do the screens show for `Cc1nnc(C)n1/N=C/c1ccc(-c2ccccc2Cl)o1`?
MCL1-BIM inh: 6

What do the screens show for `COc1ccc(CCCC(=O)N/N=C\c2cccs2)cc1`?
Mcl1-Noxa inh: 12; 14-3-3 Bad PPI: 97*; MCL1-BIM inh: 0; Mcl1-Bid inh: 1; eIF4E 4G PPI: 2; Bim-Mcl-1: -2

Results for Cc1nn(S(=O)(=O)c2ccccc2)c(C)c1S(=O)(=O)N1CCOCC1 ?
MCL1-BIM inh: 3

Results for CCC(Oc1ccccc1)C(=O)Nc1ccc(C)c(S(=O)(=O)N2CCOCC2)c1 (configuration not stated) ?
MCL1-BIM inh: -6

What do the screens show for `O=C(Nc1ccc2nc(-c3ccc4nc[nH]c4c3)[nH]c2c1)c1cccs1`?
Mcl1-Noxa inh: 79*; 14-3-3 Bad PPI: 3; MCL1-BIM inh: 9; Mcl1-Bid inh: -6; eIF4E 4G PPI: -10; Bim-Mcl-1: 21

Results for Cc1ccccc1CN1CCN(c2ccc(S(=O)(=O)N3CCCC3)cn2)CC1 ?
MCL1-BIM inh: -4

How did CCOC(=O)C1=C(COC(=O)c2ccc([N+](=O)[O-])o2)NC(=O)NC1C (configuration not stated) do in these assays?
MCL1-BIM inh: -21

What do the screens show for `O=C(/C=C/c1ccco1)c1ccc(NC(=O)C23CC4CC(CC(C4)C2)C3)cc1`?
Mcl1-Noxa inh: 60*; 14-3-3 Bad PPI: -4; MCL1-BIM inh: -9; Mcl1-Bid inh: 31; eIF4E 4G PPI: 15; Bim-Mcl-1: -4

What do the screens show for `CCOC(=O)CSc1nc(N)c(C#N)c(-c2ccc(OCC)cc2)c1C#N`?
Mcl1-Noxa inh: -113; 14-3-3 Bad PPI: -1; MCL1-BIM inh: -2; Mcl1-Bid inh: -24; eIF4E 4G PPI: -21; Bim-Mcl-1: -1

What do the screens show for `COc1ccc(NS(=O)(=O)c2ccc3c(c2)CCO3)cc1`?
Mcl1-Noxa inh: -2; 14-3-3 Bad PPI: 74*; MCL1-BIM inh: -12; Mcl1-Bid inh: 0; eIF4E 4G PPI: -1

Results for CC(C)c1ccc(/C=N/NC(=O)c2ccccc2Cl)cc1 ?
Mcl1-Noxa inh: 20; 14-3-3 Bad PPI: -7; MCL1-BIM inh: -2; Mcl1-Bid inh: -3; eIF4E 4G PPI: -1; Bim-Mcl-1: 45*

How did O=C(NC(=S)NCCC1=CCCCC1)c1ccccc1Br do in these assays?
Mcl1-Noxa inh: 68*; 14-3-3 Bad PPI: 30; MCL1-BIM inh: 34; Mcl1-Bid inh: -53; eIF4E 4G PPI: 18; Bim-Mcl-1: -5

Results for O=C(CCN1C(=O)/C(=C/c2ccc3c(c2)OCO3)SC1=S)NNC(=O)c1cccnc1 ?
Mcl1-Noxa inh: 35; 14-3-3 Bad PPI: 71*; MCL1-BIM inh: -9; Mcl1-Bid inh: 53*; eIF4E 4G PPI: 2; Bim-Mcl-1: -21

Results for CC(=O)N1CC(=O)N(c2ccccc2)C1=O ?
MCL1-BIM inh: 8

Results for CC(=O)c1ccc(NC(=O)CSc2nnc(-c3ccco3)c(-c3ccco3)n2)cc1 ?
Mcl1-Noxa inh: 79*; 14-3-3 Bad PPI: 8; MCL1-BIM inh: 33; Mcl1-Bid inh: -77; eIF4E 4G PPI: 12; Bim-Mcl-1: 9

How did COc1cc2c(cc1OC)CN(C(=O)c1cc(S(=O)(=O)N3CCOCC3)c(Cl)cc1Cl)CC2 do in these assays?
MCL1-BIM inh: 8

Results for O=S(=O)([N-]c1nc2ccccc2nc1-[n+]1ccccc1)c1ccccc1 ?
Mcl1-Noxa inh: -8; 14-3-3 Bad PPI: 9; MCL1-BIM inh: -3; Mcl1-Bid inh: -14; eIF4E 4G PPI: 0; Bim-Mcl-1: -2

Source: PubChem
